# Test results taken from the supplement of paper PMC6555819.
# System: RARa:RXR (NR concentration 270 nM, RXRa partner concentration 90 nM)
# Test: PBM binding z-score (relative to random genomic background probes); higher = stronger binding; sequences stand for … in GC…GCGATTGACAGCGTAGAATGAAGG
# Procedure, shortened: (§1)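 Regression normalization was applied to scanned fluorescence from custom Agilent 4×180K protein-binding microarrays. Before scanning, arrays were incubated 1 h with ligand-free nuclear receptor dimers, and binding was detected with antibodies against each partner (one per run). Binding z-scores use the random background probes as reference.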
row,Sequence,PBM binding z-score
1,AGAATCAGGTTATTAAGATCAGGGAATTGCGGTC,0.644
2,TCGAGTAGGTTAGGGGTATTCAGAATGGCGTCGA,0.00419
3,CCTACTGGGCCCTTCAGAGGTCATTGATCATATG,4.84
4,GAGACTGGGGCAAAGCAGGTTACCATAAGGTTGG,1.26
5,CCCACTGGGCCACGAAAGGTCATTGATTCAGTGA,5.51
6,CCAGACAGGTGAGAAGGTCACTCAGCCTCGATTA,4.09
7,ATCGAAAGCTCGTGAGGTGAGTATACAGAAAGGC,-0.104
8,TCTAGTTGGTCAAAGGTCACACATTCGAAATGCG,6.86
9,TAGCGTAGGTCAGATCGGGCCAGTATACGCTATA,1.23
10,TCTGGTAGATCAAAGGTTAAGAAAGCCGAAGCCT,2.79
11,CGTCCAAGGTCAAGGTCAGTCAAAGAGACTCGAA,5.42
12,TCATATAGGTAAAGGTGAAAGTCGAACGATATGA,1.71
13,ACAGACAGGTGAGTGAAGGCAACTCAGCTGGACG,-0.0789
14,AGAATGAGGTTATTAAGCTCAGGGAATTGCGGTC,0.948
15,CGTCCAAGGTAAGCAGGTCAGTGAAAGCGACGTG,0.529
16,ACTAGTTTGTCAGCTGAGGTCACACACAATTCGG,4.4
17,TCTTGTAGATCAGCAGGTTCAGAAAGCTGGCCAA,0.455
18,ACAGACAGGTGAGTGAAGGAAACTCAGCTGGACG,-0.777
19,TCTTGTAGATCAAAAGAGGTTAAGAAAGTGCGCT,1.79
20,TTACCGAGGTGAAGGTCGTTGATCCCTCTGTAGA,1.84

row,Sequence,PBM binding z-score
1,CCGAGTAGGTTATGAGGCATTCAGGCAACGGTGA,0.567
2,CGAACTAGGTCATGCAGGACAGTGAATACATTGA,1.97
3,CGTCCAAGGTGAGAGAGGTCAGTGAATGCCGAGT,3.54
4,ACACGGAGGACAAAGGTCAGAGCTACGCCAGTGA,4.81
5,AGTCAAAGTTCGTCTAGGTAACGTAAGATATGCT,1.34
6,AAAACAGGGTCACTAGGCCAGAGTAGGTACGAAT,4.8
7,ACAGACAGGTGAGTGAAGGTAATTCAGCTGGACG,-9.88e-05
8,ATCTCTAGGTAACCAAGTTCAATGAATGCCGAAC,1.33
9,GGAACGAGGGCAAGTTGATAGCGGAGTTTGATGG,0.406
10,ACCATTAGTTGAGACGAGGGCAACCGATAGGTTG,1.48
11,ATATGTAGGTTATCGGTTCATTCAGTTTGCGCAT,1.73
12,AGAATGAGGTTAAGAACAGGGAAACAGAATACAT,1.61
13,TCTCGGAGGCCACGAAAGGTCAGAGCTCGACATC,4.54
14,TCTAGTTGGTCAAAGGTCATACACTCGAAATGCG,7.27
15,CTAACTAGGTCAAGGACAGTGAATCTCCGCACGC,1.87
16,TTGCCTAGGTCAGATCGGGCCAGTATACGCTATA,1.46
17,ACTACTTGGTCAGCTGAGGTCACACACAATTCGG,4.92
18,CGTCCAAGGTCAGCAAGTCAGTGAAAGCGACGTG,3.13
19,CCTTTCGGGTCACGAGGTTATAGCACGACGAGCG,6.44
20,CGTCAAAATTCAACTAAGGTAACGTAAAGCACGC,1.71

# System: RARa homodimer (NR concentration 270 nM)
# Test: as above
# Procedure, shortened: as §1
row,Sequence,PBM binding z-score
1,AGAATCAGGTTATTAAGATCAGGGAATTGCGGTC,1.45
2,TCGAGTAGGTTAGGGGTATTCAGAATGGCGTCGA,0.176
3,CCTACTGGGCCCTTCAGAGGTCATTGATCATATG,0.707
4,GAGACTGGGGCAAAGCAGGTTACCATAAGGTTGG,-0.331
5,CCCACTGGGCCACGAAAGGTCATTGATTCAGTGA,1.31
6,CCAGACAGGTGAGAAGGTCACTCAGCCTCGATTA,2.83
7,ATCGAAAGCTCGTGAGGTGAGTATACAGAAAGGC,-0.351
8,TCTAGTTGGTCAAAGGTCACACATTCGAAATGCG,2.63
9,TAGCGTAGGTCAGATCGGGCCAGTATACGCTATA,-1.14
10,TCTGGTAGATCAAAGGTTAAGAAAGCCGAAGCCT,0.25
11,CGTCCAAGGTCAAGGTCAGTCAAAGAGACTCGAA,2.49
12,TCATATAGGTAAAGGTGAAAGTCGAACGATATGA,0.402
13,ACAGACAGGTGAGTGAAGGCAACTCAGCTGGACG,-0.354
14,AGAATGAGGTTATTAAGCTCAGGGAATTGCGGTC,-0.655
15,CGTCCAAGGTAAGCAGGTCAGTGAAAGCGACGTG,-0.36
16,ACTAGTTTGTCAGCTGAGGTCACACACAATTCGG,1.24
17,TCTTGTAGATCAGCAGGTTCAGAAAGCTGGCCAA,-0.229
18,ACAGACAGGTGAGTGAAGGAAACTCAGCTGGACG,-0.124
19,TCTTGTAGATCAAAAGAGGTTAAGAAAGTGCGCT,-0.0887
20,TTACCGAGGTGAAGGTCGTTGATCCCTCTGTAGA,-0.539

row,Sequence,PBM binding z-score
1,CCGAGTAGGTTATGAGGCATTCAGGCAACGGTGA,-0.00223
2,CGAACTAGGTCATGCAGGACAGTGAATACATTGA,0.243
3,CGTCCAAGGTGAGAGAGGTCAGTGAATGCCGAGT,0.726
4,ACACGGAGGACAAAGGTCAGAGCTACGCCAGTGA,1.1
5,AGTCAAAGTTCGTCTAGGTAACGTAAGATATGCT,0.143
6,AAAACAGGGTCACTAGGCCAGAGTAGGTACGAAT,1.21
7,ACAGACAGGTGAGTGAAGGTAATTCAGCTGGACG,-0.0883
8,ATCTCTAGGTAACCAAGTTCAATGAATGCCGAAC,1.18
9,GGAACGAGGGCAAGTTGATAGCGGAGTTTGATGG,-0.36
10,ACCATTAGTTGAGACGAGGGCAACCGATAGGTTG,-0.14
11,ATATGTAGGTTATCGGTTCATTCAGTTTGCGCAT,1.25
12,AGAATGAGGTTAAGAACAGGGAAACAGAATACAT,0.514
13,TCTCGGAGGCCACGAAAGGTCAGAGCTCGACATC,0.24
14,TCTAGTTGGTCAAAGGTCATACACTCGAAATGCG,3.78
15,CTAACTAGGTCAAGGACAGTGAATCTCCGCACGC,0.59
16,TTGCCTAGGTCAGATCGGGCCAGTATACGCTATA,-0.953
17,ACTACTTGGTCAGCTGAGGTCACACACAATTCGG,0.831
18,CGTCCAAGGTCAGCAAGTCAGTGAAAGCGACGTG,0.523
19,CCTTTCGGGTCACGAGGTTATAGCACGACGAGCG,0.862
20,CGTCAAAATTCAACTAAGGTAACGTAAAGCACGC,1.69
